Laboratory results from PubChem BioAssay AID1159580 (chemical genetic matrix, 2015).
“And” between values parts separate entries of the source, which are not always exact repeats. Equal entries are not always repeated. In all, about 5,500 compounds went through this assay and about 2,000 (36%) were called active. Not shown: some 18% with an inconclusive outcome. Cut-off read from the data, not from the text of the source: active = normalized growth mostly below about 0.91 (no sharp cut-off); inconclusive = no clear call, values can overlap the other calls; inactive = mostly above about 0.92. The list shows a part of the results.

Experiment: chemical genetic growth profiling, strain panel (AID 1159580);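 note: tested at 20 µM; growth read once vehicle control cultures reached saturation at 30 °C; 1 = growth at the plate median or of vehicle wells; lower values mean less growth of the strain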
Conditions: S. cerevisiae deletion strains, growth OD

Measured: normalized growth

COc1ccc2c3c1O[C@H]1C[C@@H](O)C=C[C@@]31CCN(C)C2
inactive: locus YAL013W, strain DEP1, hits give low values 1.01 | locus YAL021C, strain ccr4, hits give low values 1.02 | locus YAL026C, strain drs2, hits give low values 0.993 | locus YAL030W, strain snc1, hits give low values 0.984 | locus YBL061C, strain skt5, hits give low values 0.994 | locus YBR009C, strain hhf1, hits give low values 1.01 | locus YBR021W, strain FUR4, hits give low values 0.999 | locus YBR023C, strain chs3, hits give low values 0.992 | locus YBR171W, strain sec66, hits give low values 1.01 | locus YBR229C, strain ROT2, hits give low values 1 | locus YBR231C, strain swc5, hits give low values 0.984 | locus YBR279W, strain paf1, hits give low values 0.992 | locus YCL011C, strain gbp2, hits give low values 0.998 | locus YCL016C, strain dcc1, hits give low values 0.999 | locus YCL029C, strain bik1, hits give low values 1.02 | locus YCL061C, strain MRC1, hits give low values 1.02 | locus YCL069W, strain vba3, hits give low values 1 | locus YCR088W, strain abp1, hits give low values 1 | locus YDL005C, strain med2, hits give low values 0.995 | locus YDL035C, strain GPR1, hits give low values 1.01 | locus YDL040C, strain nat1, hits give low values 1 | locus YDL074C, strain BRE1, hits give low values 1 | locus YDL101C, strain DUN1, hits give low values 0.996 | locus YDL134C, strain PPH21, hits give low values 1.01 | locus YDL185W, strain tfp1, hits give low values 1.02 | locus YDL192W, strain arf1, hits give low values 1.01 | locus YDR001C, strain nth1, hits give low values 0.998 | locus YDR069C, strain doa4, hits give low values 0.997 | locus YDR101C, strain arx1, hits give low values 1.01 | locus YDR137W, strain rgp1, hits give low values 1.03 | locus YDR150W, strain NUM1, hits give low values 1.01 | locus YDR159W, strain sac3, hits give low values 0.935 | locus YDR162C, strain NBP2, hits give low values 0.97 | locus YDR195W, strain ref2 0.946 | locus YDR297W, strain sur2, hits give low values 1.01 | locus YDR318W, strain mcm21, hits give low values 1.05 | locus YDR334W, strain swr1, hits give low values 0.994 | locus YDR335W, strain msn5, hits give low values 1.02 | locus YDR388W, hits give low values 1.01 | locus YDR392W, strain spt3, hits give low values 1.05 | locus YDR502C, strain sam2, hits give low values 1.01 | locus YEL003W, strain gim4, hits give low values 0.985 | locus YEL037C, strain rad23, hits give low values 1 | locus YEL061C, strain CIN8 (second series), hits give low values 1.01 | locus YEL061C, strain CIN8, hits give low values 1.01 | locus YER015W, strain faa2, hits give low values 0.993 | locus YER016W, strain bim1, hits give low values 1.01 | locus YER110C, hits give low values 1.02 | locus YER111C, strain swi4, hits give low values 0.997 | locus YER155C, strain BEM2 (second series), hits give low values 1.01 | locus YER155C, strain BEM2, hits give low values 0.998 | locus YER167W, strain BCK2, hits give low values 1.03 | locus YFR010W, strain ubp6, hits give low values 0.986 | locus YGL078C, strain dbp3, hits give low values 0.992 | locus YGL086W, strain mad1, hits give low values 1.04 | locus YGL167C, strain pmr1, hits give low values 0.997 | locus YGL173C, strain kem1, hits give low values 0.997 | locus YGL227W, strain vid30, hits give low values 0.997 | locus YGL240W, strain doc1, hits give low values 0.999 | locus YGL248W, strain PDE1, hits give low values 1.01 | locus YGL253W, strain hxk2, hits give low values 1.01 | locus YGR078C, strain PAC10, hits give low values 0.981 | locus YGR135W, strain pre9, hits give low values 1 | locus YGR229C, strain SMI1, hits give low values 0.981 | locus YGR252W, strain gcn5, hits give low values 1.08 | locus YHR013C, strain ard1, hits give low values 1.01 | locus YHR027C, strain rpn1, hits give low values 1 | locus YHR030C, strain SLT2, hits give low values 1.01 and 0.985 | locus YHR079C, strain IRE1 (second series), hits give low values 1.02 | locus YHR079C, strain IRE1, hits give low values 0.989 | locus YHR094C, strain hxt1, hits give low values 1.01 | locus YHR129C, strain ARP1, hits give low values 1.01 | locus YHR142W, strain chs7, hits give low values 0.982 | locus YHR200W, strain rpn10, hits give low values 1.02 | locus YIL066C, strain RNR3, hits give low values 1.01 | locus YIL073C, strain SPO22, hits give low values 1.04 | locus YIL125W, strain kgd1, hits give low values 1.01 | locus YIR030C, strain dcg1, hits give low values 1.02 | locus YJL092W, strain hpr5, hits give low values 1 | locus YJL095W, strain BCK1 (second series), hits give low values 1.01 | locus YJL095W, strain BCK1, hits give low values 1.01 and 0.995 | locus YJL115W, strain asf1, hits give low values 1.01 | locus YJL129C, strain trk1, hits give low values 0.983 | locus YJL134W, strain LCB3, hits give low values 1.01 | locus YJL154C, strain vps35, hits give low values 1.01 | locus YJL164C, strain tpk1, hits give low values 1 | locus YJL166W, strain qcr8, hits give low values 1.01 | locus YJL168C, strain set2, hits give low values 1.01 | locus YJL187C, strain SWE1 (second series), hits give low values 1 | locus YJR043C, strain POL32, hits give low values 1.03 | locus YJR066W, strain TOR1, hits give low values 0.935
